The nature of experiment [1]: qHTS for Inhibitors of the Aldehyde Dehydrogenase Family (ALDH1A2, ALDH1A3, ALDH2, ALDH3A1) (AID 2061307; further: nearly all actives have a fitted effect of over 50% in size; on Potency: test system not described further here; potency means the concentration at half of the fitted maximal effect). (qHTS replaces the single test concentration by a dilution series.)
The target in experiment [2] is Aldehyde dehydrogenase, mitochondrial (Homo sapiens) (UniProt P05091). Kind of experiment: qHTS for Inhibitors of the Aldehyde Dehydrogenase Family (ALDH2) Primary screen (AID 2061308). Further: nearly all actives have a fitted effect of over 55% in size.
In experiment [3] the target is Retinaldehyde dehydrogenase 3 (Homo sapiens) (UniProt P47895). Kind of experiment: qHTS for Inhibitors of the Aldehyde Dehydrogenase Family (ALDH1A3) Confirmatory screens (AID 2061311). Further: potency means the concentration at half of the fitted maximal effect; nearly all actives have a fitted effect of over 60% in size.
Experiment [4] deals with Retinal dehydrogenase 2 (Homo sapiens) (UniProt O94788). Kind of experiment: qHTS for Inhibitors of the Aldehyde Dehydrogenase Family (ALDH1A2) Confirmation screens (AID 2061314). Further: nearly all actives have a fitted effect of over 65% in size. Further: potency means the concentration at half of the fitted maximal effect.
For experiment [5], the target named is Retinaldehyde dehydrogenase 3 (Homo sapiens) (UniProt P47895). The experiment can be described thus: qHTS for Inhibitors of the Aldehyde Dehydrogenase Family (ALDH1A3) Primary screen (AID 2061315).

SMILES strings stand for the structures. Records with an inconclusive call do not appear. Active and inactive are the calls of the source. The call rests on the fitted dose curve; in most records, active means well fitted curve in the direction sought with a large enough effect; inconclusive means small, poorly fitted or top-dose-only effect, or another doubt; inactive means no such curve, though single readings can be large; an effect the other way counts as inactive or inconclusive.

As to `COCCCNC(=O)c1cc2cc(S(=O)(=O)N(C)C)ccc2n1C`, in experiment [1], the Potency entry is “inactive”.
Take `CCOC(=O)C1CCN(C(=O)C(C)(C)NC(=O)Nc2ccc(N)cc2)CC1`: the Potency result in experiment [1] and in experiment [2] was “inactive” in each case.
On to `O=C(O)c1cc(-c2cccs2)nc2cc(Br)ccc12`, for which the Potency in experiment [1] was 10.1 µM (active).
Turning to `COc1cccc(C2c3c(ncn(-c4ccccc4)c3=N)Oc3ccc4ccccc4c32)c1` (centres undefined), the Potency result in experiment [1], in experiment [2] and in experiment [5] was “inactive” throughout. Further, the Potency in experiment [3] was 11.3 µM (active); in experiment [4], 12.7 µM (active).
As to `COc1cccc(-c2nc(-c3ccc(C(=O)O)cc3)no2)c1`, the results for the Potency in experiment [1] and in experiment [3] were 1.2 µM (active) and 0.504 µM (active), respectively. The Potency result in experiment [2] and in experiment [4] was “inactive” in each case.
As to `COc1ccc(NC(=O)c2cc(C3CC3)nc3c2c(C)nn3-c2ccccc2)cc1OC`, the Potency entry in experiment [1] was “inactive”.
Consider `O=C1C=CC(=O)N1c1cccc(Br)c1`, for which, in experiment [1], the Potency was 0.0896 µM (active).
For the molecule `O=C(O)c1ccc(O)c2ncc(N3CC(N4CCOCC4)C3)cc12`, the Potency result in experiment [1], in experiment [2] and in experiment [5] was “inactive” throughout. Besides, the Potency in experiment [3] was 12.7 µM (active); in experiment [4], 15.9 µM (active).
As to `COc1ccc(NC(=S)N=Nc2c(O)[nH]c3ccccc23)cc1`, the Potency result in experiment [1] was “inactive”.
For the molecule `Cc1ccc(C)n1-c1sccc1C#N`, the Potency in experiment [1] is 7.12 µM (active).
Same read-out and setting: to `O=C(NCc1ccccn1)c1ccc2nnc(-c3ccc(OC(F)(F)F)cc3)n2c1` belongs “inactive”.
With `CC(=O)NC(C)c1cc(F)c2cccnc2c1O` (centres undefined), the Potency is 2.52 µM (active) in experiment [1], 11.3 µM (active) in experiment [3] and 10.1 µM (active) in experiment [4]. Also, the Potency entry in experiment [2] and in experiment [5] was “inactive” in each case.
Consider `Oc1ccc(COC2CCN(Cc3ccccc3)C2)c2cccnc12` (centres undefined), for which the Potency entry in experiment [1], in experiment [2], in experiment [4] and in experiment [5] was “inactive” each time. In experiment [3], the Potency was 12.7 µM (active).
With `O=C(N/N=C/c1ccc(Br)o1)c1ccccc1`, the Potency result in experiment [1] was “inactive”.

(Values after PubChem BioAssay (NCATS).)
